CHT block: human CHT choline transport inhibition; B-score at 10 µM; actives 0.86% (n = 310,000); AID 488975; CHT-expressing cells, membrane potential dye, choline response; stronger effect = lower value;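 active = B-score over 3 SD under the library average, and starting fluorescence ratio not unusually high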;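 note: choline stimulus applied at its EC90 after an EC20 pre-addition; B-score computed on integrated fluorescence ratio after choline addition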
Target sequence (Q9GZV3 whole entry, looked up): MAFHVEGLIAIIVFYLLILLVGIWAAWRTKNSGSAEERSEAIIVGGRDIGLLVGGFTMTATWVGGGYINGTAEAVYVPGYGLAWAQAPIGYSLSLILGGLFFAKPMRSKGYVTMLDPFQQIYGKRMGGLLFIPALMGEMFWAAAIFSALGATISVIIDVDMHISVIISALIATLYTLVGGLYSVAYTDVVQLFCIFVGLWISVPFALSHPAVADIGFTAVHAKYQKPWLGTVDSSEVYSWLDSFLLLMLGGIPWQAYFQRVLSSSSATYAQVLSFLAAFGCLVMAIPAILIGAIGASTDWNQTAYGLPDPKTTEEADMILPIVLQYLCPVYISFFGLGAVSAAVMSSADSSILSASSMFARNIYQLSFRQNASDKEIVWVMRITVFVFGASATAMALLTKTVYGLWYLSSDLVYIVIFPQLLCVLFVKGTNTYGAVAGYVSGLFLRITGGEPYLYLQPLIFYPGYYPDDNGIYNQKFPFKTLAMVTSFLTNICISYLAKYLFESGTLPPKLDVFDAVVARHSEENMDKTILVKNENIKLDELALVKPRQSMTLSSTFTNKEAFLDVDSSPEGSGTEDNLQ
CHT allo act: human CHT allosteric activation | actives 0.49% (n = 310,000) | CHT-expressing cells, membrane potential dye, choline EC20; stronger effect = higher value; LV-AA mutant CHT in HEK293 cells | B-score at 10 µM | AID 488977;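 active = initial fluorescence not abnormally high and integrated response B-score, plate-corrected, over 3 SD above library mean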
Mot1-301 SUMO: inhibitors of SUMOylation pathway: yeast Mot1-301 growth rescue | growth rescue, % at 18.8 µM | actives 1% (n = 320,000) | AID 2716 | S. cerevisiae Mot1-301 growth rescue, ATP luminescence, 38.5C; percent above DMSO median, 100 means doubled;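 active = every valid replicate shows activation above 250% relative to neutral control wells; inactive = the rest, any valid replicate at or below 250%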
NALP1 inh: NALP1 inhibition; S. cerevisiae NALP1/ASC/caspase-1 growth, X-gal OD620, 72 h; inhibition, % at 10 µM; actives 0.61% (n = 280,000); AID 2071; in the data active = inhibition mostly above about 24%, no sharp cut-off; inactive = mostly below about 32%
A1 inh: inhibitors of the anti-apoptotic protein A1, read as caspase activation | MEF A1-2A-BIM cells, Caspase-Glo 3/7 luminescence, 3 h; percent of clofoctol response, vehicle zero | caspase activation, % (concentration not given with the values) | actives 0.066% (n = 330,000);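 active = over half of replicate activation scores above 10%, or exactly half above 10 with the replicate mean above 10; inconclusive = replicate mean below 10 yet half the replicates above 10; inactive = over half of replicates below 10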
NLRP3 yeast inh: inhibitors of NALP3 inflammasome in yeast; actives 0.39% (n = 330,000); Yeast reconstituted NLRP3/ASC/caspase-1, beta-gal luminescence, 24 h; inhibition, % at 10 µM;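 active = inhibition of 50% or more; inactive = inhibition below 50%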
CHT inh conf: confirmation of human choline transporter CHT inhibitors; shares compounds with CHT block; CHT-expressing cells, choline membrane potential dye; LV-to-AA substituted CHT, HEK293 cells; CHT activity remaining % of control (stronger effect = lower value), % at 10 µM; actives 70% (n = 2,400);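 active = choline transporter activity left, mean of duplicates at 10 µM, below buffer-only control mean minus 3 SD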;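 note: depolarization triggered by choline at its EC90 following an EC20 pre-addition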
HEK293 MPD ctr: CHT inhibitor counter-screen hit in parental HEK293 cells | actives 4% (n = 2,400) | AID 493222 | membrane potential dye, choline response; active = decrease or increase beyond buffer ±3SD | shares compounds with CHT block | membrane potential ratio readout (active if shifted either direction beyond buffer ±3SD; no single direction) at 10 µM;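 note: parental cells lack the transporter so any hit is non-specific; ratio is peak minus trough fluorescence over baseline after EC90 choline challenge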
A number is an active result; . = inactive; ? = inconclusive; / = no result shown. Most compounds without a hit are left out; they make up all but 3% or so of the library.

SMILES | CHT block | CHT allo act | Mot1-301 SUMO | NALP1 inh | A1 inh | NLRP3 yeast inh | CHT inh conf | HEK293 MPD ctr
CN(C(=O)c1nn(C)c2c1CS(=O)(=O)c1ccccc1-2)c1cccc(Cl)c1 | . | . | . | . | . | . | / | /
CCCCN1CCc2c1nc1ccc(Br)cc1c2N | -5.6 | . | . | . | . | . | 51% | .
O=S(=O)(c1ccccc1)N1CCN(CCc2ccccc2)CC1 | . | . | . | . | . | . | / | /
CCc1cc(C(=O)N2CCN(C(=O)c3ccccc3)CC2)sc1C | / | / | / | / | / | . | / | /
O=C(Nc1ccccc1Cl)c1ccc(S(=O)(=O)NCC2CCCO2)cc1 (configuration not stated) | -6.42 | . | . | . | . | . | 30.9% | .
C=C[C@@]1(C)CC(=O)[C@]2(O)[C@@]3(C)[C@@H](O)CCC(C)(C)[C@@H]3[C@H](OC(C)=O)[C@H](O)[C@@]2(C)O1 | -8.1 | . | . | / | . | . | 37.1% | .
c1ccc2c(N3CCCCC3)nc(N3CCCC3)nc2c1 | . | . | . | . | . | . | / | /
COCCCNC1=C(Cl)C(=O)c2ccccc2C1=O | . | . | . | . | . | . | / | /
Cn1nc(C(F)(F)F)c(-c2ccccc2)c1NC(=O)c1ccco1 | -5.6 | . | . | . | . | . | 36% | .
O=C(NCc1ccc2c(c1)OCO2)c1ccc(COc2cc(Cl)ccc2Cl)o1 | -5.1 | . | . | . | . | . | . | .
Oc1c(Br)cc(Br)cc1C=NCc1ccccc1 | -9.85 | . | . | . | . | . | 42.4% | .
O=c1[nH]cnc2c1ncn2[C@@H]1O[C@H](COS(=O)(=O)O)[C@@H](O)[C@H]1O | / | / | . | / | . | . | / | /
CCc1ccc(S(=O)(=O)NC(=S)NC2CCCCC2)cc1 | . | . | . | . | . | . | / | /
O=C(O)c1ccc(NC2=C(Cl)C(=O)c3ccccc3C2=O)cc1 | -10 | . | . | . | . | . | 32% | .
C/C(=N\N=C(N)N)c1ccc(Cl)cc1Cl | -7.5 | . | . | . | . | . | 16% | .
CC(=O)NS(=O)(=O)c1ccc(NC(=S)NC(=O)Cc2ccccc2)cc1 | -7.5 | . | . | . | . | . | . | .
CC(=O)c1cc(Cl)ccc1OCC(=O)NC1CCCC1 | / | / | / | / | / | . | / | /
CCc1nnc(NC(=O)CN2C(=O)c3ccccc3C2=O)s1 | . | . | . | . | . | . | / | /
O=C(NCCCN1CCCC1=O)c1cn(-c2ccccc2)nc1-c1ccccc1 | . | . | . | . | . | . | / | /
CCC(C)[C@H]1CNCCN1CCc1cccc(F)c1 (some centres not stated) | . | . | . | / | . | . | / | /
COC(=O)[C@@]12CCCCN1[C@H](c1ccc(-c3cccc(Cl)c3)cc1)[C@H]1C(=O)N(C)C(=O)[C@H]12 | . | . | . | / | . | . | / | /
COc1ccc(C(c2c(C)[nH]n(-c3ccccc3)c2=O)c2c(C)[nH]n(-c3ccccc3)c2=O)cc1OC | . | . | . | . | . | . | / | /
CCC1(c2ccc(Cl)cc2)NC(=O)N(CC(=O)NC2CCCC(C)C2C)C1=O (configuration not stated) | / | / | / | / | / | . | / | /
Oc1c(Br)cc(Br)cc1C=Nc1cccc2ncccc12 | -8.2 | . | . | / | . | . | 53% | .
Oc1ccc(N2CCN(c3nc(-c4cccs4)nc4ccccc34)CC2)cc1 | . | . | . | / | . | . | / | /
SMILES | CHT block | CHT allo act | Mot1-301 SUMO | NALP1 inh | A1 inh | NLRP3 yeast inh | CHT inh conf | HEK293 MPD ctr
CN1CCN(S(=O)(=O)c2ccc(NC(=O)c3ccc(Br)s3)cc2)CC1 | -7.7 | . | . | . | . | . | 24% | .
NC(=O)CC(NC(=O)Cc1cccc2ccccc12)c1ccc(N2CCCCCCC2)c([N+](=O)[O-])c1 (configuration not stated) | . | . | . | . | . | . | / | /
O=S(=O)(Nc1cc(Cl)cc(Cl)c1)N1CCOCC1 | . | . | . | . | . | . | / | /
Cc1ccc(SC(CC(=O)c2ccc(C)cc2)C(=O)O)cc1 (configuration not stated) | . | . | / | . | . | . | / | /
O=C(CN1C(=O)NC2NC(=O)NC21)NN=C1CCCC1 (configuration not stated) | -20 | . | . | . | . | . | . | .
COc1ccc(NC(=O)CN2CCN(CC(=O)Nc3ccc(OC)cc3)CC2)cc1 | . | . | . | . | . | . | / | /
Fc1ccc(CSc2nc3ncccc3[nH]2)cc1 | -6 | . | . | . | . | . | . | .
CCCCn1c(=O)[nH]c(=O)c2c1nc(Cn1ncc(Cl)c(Cl)c1=O)n2CCC | -6.1 | . | . | . | 6.8 | . | 53% | .
CCOC(=O)CNC(=O)CSc1nc(Cc2ccccc2)nc2ccccc12 | -6.6 | . | . | . | . | . | . | .
C/C(=N\NC(=O)c1ccoc1C)c1cccc2ccccc12 | -7.6 | . | . | . | . | / | . | .
CCC1(c2ccccc2)NC(=O)N(CC(=O)N2CC(=O)Nc3ccccc32)C1=O (configuration not stated) | / | / | . | / | . | . | / | /
CCN1CCn2c3c(c4cccc(C)c42)CCCC31 (configuration not stated) | -11 | . | . | . | . | . | 36% | .
CN1CCN(C(=O)CCCN2C(=O)/C(=C/c3ccccc3)SC2=S)CC1 | -6.6 | . | . | . | . | . | 46% | .
CC(=O)c1cccc(NC(=O)C(C)OC(=O)CCc2nc3ccccc3c(=O)[nH]2)c1 (configuration not stated) | / | / | . | / | . | . | / | /
Cc1ccc(C)c2[nH]c(=O)c(CN(Cc3cccs3)C(=S)NCc3ccco3)cc12 | . | . | . | . | . | . | / | /
COc1ccc(CNS(=O)(=O)c2cc3c4c(c2)C(C)C(=O)N4CCC3)cc1 (configuration not stated) | . | . | . | . | . | . | / | /
CCOC(=O)c1[nH]c2ccc(Br)cc2c1NC(=O)CCN1CCCCC1 | / | / | / | . | / | / | / | /
CCC(=O)N1CCc2cc(Br)cc(S(=O)(=O)NC3CCN(Cc4ccccc4)CC3)c21 | -9 | . | . | . | . | . | 38% | 3.2
COc1ccc(C=O)cc1Cn1cnc2c(cnn2C)c1=O | -5.71 | . | . | . | . | . | . | .
C=CCOC(=O)C1=C[C@@H](c2cn(C(C)=O)c3ccccc23)C[C@@H](OCCCCO)O1 | -5.3 | . | . | . | . | . | . | .
CN1/C(=C/C(=O)c2nc(S(C)(=O)=O)ncc2Cl)C(C)(C)c2ccccc21 | -11 | . | . | . | . | . | 54% | .
CCOC(=O)C1CCCN(C/C(O)=C(\C#N)c2nc(-c3ccc(Cl)cc3)cs2)C1 (configuration not stated) | -5.66 | . | . | . | . | . | . | .
O=c1c(-c2ccco2)[n+]([O-])c2ccccc2n1OCc1c(F)cccc1F | . | . | . | . | . | . | / | /
Cn1c2c(c(=O)c3ccccc31)CCCC2 | -9 | . | . | . | . | . | 3.9% | .
COC(=O)c1ccc(CN(c2ccc(C(=O)O)c(O)c2)S(=O)(=O)c2ccc(Cl)c([N+](=O)[O-])c2)cc1 | . | . | . | . | . | / | / | /
